p97 ATPase inh = inhibitors of human p97 ATPase, primary screen, biochemical; Transitional endoplasmic reticulum ATPase (Homo sapiens), P55072; recombinant p97 ATPase, Kinase-Glo ATP luminescence, 3 h; inhibition, % at 8 µM; 220,000 tested, 0.42% active; AID 1481, 2009; in the data active means inhibition above about 15%;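 further: 0% = DMSO vehicle and 100% = wells lacking enzyme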
PKD1 inh = inhibitors of human PKD1 kinase, biochemical, fluorescence polarization; PKD1 kinase fluorescence polarization assay; inhibition, % (test concentration not listed); 200,000 tested, 0.056% active; in the data active means inhibition above about 50%
Redox H2O2 prof = compounds producing H2O2 with reducing agent – biochemical, NIH compound library profiling, artefact control for MLSCN library redox annotation, primary screen. 200,000 tested, 0.03% active. activation, % at 10 µM. AID 878, 2007. DTT-dependent redox cycling H2O2, phenol red/HRP absorbance; 100% = 100 µM peroxide control, 0% = buffer;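 active means activation of at least 50% relative to the plate's high and low controls in the primary single-dose screen; inactive means activation below 50%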;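 further: compound incubated with DTT at 0.8 mM final as the reducing agent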
FAS-TE inh = FAS thioesterase domain inhibitors, primary screen, biochemical, fluorescence intensity, uHTS; recombinant FAS-TE, OMFH fluorogenic substrate, fluorescence endpoint; inhibition, % at 15 µM; AID 602261, 2012; 360,000 tested, 0.67% active; Fatty acid synthase (Homo sapiens), P49327;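 active means compounds whose normalised, plate-corrected inhibition of enzyme fluorescence in the single-dose primary screen is 50% or more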;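 further: 0% = DMSO with enzyme and 100% = substrate without enzyme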
Furin inh = human furin inhibitors, primary screen, biochemical, fluorescence intensity. 220,000 tested, 0.061% active. purified furin, fluorogenic substrate cleavage. inhibition, % at 20 µM or 30 µM. P09958; in the data active means inhibition above about 25%
SUMO HTRF inh = inhibitors of in vitro SUMOylation cascade, primary screen, biochemical, HTRF, uHTS. SUMO-conjugating enzyme UBC9 (Homo sapiens), P63279. HTRF SUMOylation assay, SAE1/SAE2 + UBC9. inhibition, % at 35 µM. 290,000 tested, 0.36% active; in the data active means inhibition above about 50%, passing the limit was not always enough; inconclusive means no clear call, values can overlap the other calls
The depositor's hits bear a star; ? = inconclusive; . = not tested or not shown. This is a sample that favours compounds with a hit; in the whole collection about 1.2% have one here.

SMILES | p97 ATPase inh | PKD1 inh | Redox H2O2 prof | FAS-TE inh | Furin inh | SUMO HTRF inh
Cc1ccc(-c2cc(-c3ccccc3O)nc(N/N=C/c3cccnc3)n2)cc1 | 2 | -6 | -4 | 3 | -10 | 53*
CC(CCC(C)C(C)(C)C)[C@@H]1CC[C@H]2C3C[C@H](OS(O)(=S)=S)[C@H]4C[C@H](OS(O)(=S)=S)[C@@H](OS(O)(=S)=S)C[C@]4(C)[C@H]3CC[C@]12C (some centres not stated) (tested in a mixture with another compound) | . | . | . | 81* | . | .
CCOC(=O)C(C(=O)OCC)c1cc(Br)c2noc3c2c1C(=O)c1ccccc1-3 | -2 | -8 | 2 | -78 | -9 | 87*
Cc1ccccc1OC(C)C(=O)NCCC1=CCCCC1 (configuration not stated) | . | . | . | 10 | . | 11
CCCCCCN1C=CC=C/C1=C/C=C(C#N)C#N | 0 | -5 | 0 | 7 | 30* | 8
Cc1cc(SCC(=O)OC/C(O)=C(\C#N)c2nc3ccccc3[nH]2)c(C)cc1Br | 3 | -1 | 0 | 3 | -9 | 55*
O=C(N/N=C1\C/C(=N\NC(=O)c2ccncc2)c2ccccc21)c1ccncc1 | 4 | -2 | -2 | 10 | -9 | 52*
CC(=O)Nc1c(I)c(C(=O)N[C@H]2C(O)O[C@H](CO)[C@@H](O)[C@@H]2O)c(I)c(N(C)C(C)=O)c1I (some centres not stated) | . | . | . | -4 | . | .
CN1CCCc2cc3c(C(F)(F)F)cc(=O)oc3nc21 | 2 | -5 | 2 | -15 | -17 | 62*
CCCCN(CCCC)C(=O)CSc1nnc2n(C)c(=O)c3c4c(sc3n12)CCCC4 | -5 | -1 | -1 | 18 | -24 | 22
O=C(Nc1ccc(NC(=O)c2cccc([N+](=O)[O-])c2)cc1)c1cccc([N+](=O)[O-])c1 | . | . | . | 20 | . | 9
CC(=O)N(c1ccccc1C)C1CCCC1 | -1 | 2 | 0 | -7 | -19 | 0
Cc1[nH][nH]c(=O)c1C(c1c(C)[nH][nH]c1=O)c1cn(Cc2cccc3ccccc23)c2ccccc12 | 27* | -2 | -4 | -7 | -16 | 79
Cc1cccc(N(CC(=O)N/N=C/c2cc([N+](=O)[O-])ccc2Cl)S(C)(=O)=O)c1C | 7 | -14 | 2 | 51* | -17 | -1
CCOC(=O)[C@]12CCCC=C1N(Cc1ccco1)C(=O)[C@H](CC(=O)NCCCCc1ccccc1)C2 | . | . | . | 2 | . | .
COc1ccc(CNC(=O)C2CCC(CNc3c(N4CCC(C)CC4)c(=O)c3=O)CC2)cc1 (configuration not stated) | 1 | . | . | 2 | -21 | 10
N#Cc1c(-c2ccccc2)cc(-c2ccco2)c(C#N)c1N | 4 | -8 | 1 | . | -17 | 53*
Cc1c(C(=O)N2CCOCC2)c(S(=O)(=O)Nc2cccc(C#N)c2)c(C)n1C | . | . | . | -5 | . | 12
COc1ccc(-n2[nH]c(C)cc2=O)cc1 | 28* | 4 | 2 | -5 | -19 | 13
COC1Cc2ccccc2N(C(N)=O)c2ccccc21 (configuration not stated) | . | . | . | -9 | . | .
O=c1c2ccccc2nc2n1CCC2 | 2 | -9 | 0 | -9 | -30 | 73*
CC12CCC(=O)N1C(C(=O)Nc1ccccc1N1CCCCC1)CS2 (configuration not stated) | . | . | . | 5 | . | .
O=C(Nc1ccccc1O)c1cc(S(=O)(=O)N2CCOCC2)c(Cl)cc1Cl | -5 | -2 | 10 | -6 | -3 | 60*
CC[C@@H]1C(c2ccccc2)=NN(c2ccc(Br)cc2)[C@H]1C(=O)N1CCOC1=O | . | . | . | 29 | . | .
COc1ccc(-c2ccc3c(c2)c(Sc2ccccc2)c(-c2ccccc2)n3C)cn1 | . | . | . | 25 | . | .
SMILES | p97 ATPase inh | PKD1 inh | Redox H2O2 prof | FAS-TE inh | Furin inh | SUMO HTRF inh
O=C(Nc1cccc(S(=O)(=O)NC2=NCCCCC2)c1)c1cc(-c2ccco2)nc2ccccc12 | -8 | . | . | 4 | -3 | 81*
CCOC(=O)C1CCN(C(=O)COC(=O)CSc2ccccc2C)CC1 | . | . | . | -4 | . | .
O=C1CC(=O)N(Cc2ccco2)C(=S)N1 | 10 | 0 | 0 | -9 | -22 | 83*
N#Cc1c(NC(=O)CCn2cnc3ccccc3c2=O)oc(-c2ccccc2)c1-c1ccccc1 | 6 | -7 | 1 | 18 | 28* | -19
O=C(Cc1ccccn1)c1ccncc1 | . | . | . | -11 | . | .
O=C(C[n+]1ccc2ccccc2c1)c1cccc2ccccc12 | 3 | -3 | -2 | 4 | -5 | 22
COc1cccc(NC(=O)NCc2ccccc2Cl)c1 | . | . | . | 5 | . | .
N#Cc1c(N2CCCC(O)C2)nc(N)c2c(N)nc3c(c12)CC(=O)N3C12CC3CC(CC(C3)C1)C2 (configuration not stated) | 6 | 3 | -7 | 37 | -21 | 99*
CCOC(=O)Cc1c(-c2cccc(Cl)c2)nc2c3ccccc3ccn12 | . | . | . | 26 | . | .
N#Cc1c2ccc(OCC(N)=O)cc2n2ccccc12 | 2 | -4 | 0 | 0 | -19 | 62*
C[C@@H]1CN([C@@H](C)CO)C(=O)CCCn2nncc2CO[C@H]1CN(C)Cc1ccccc1 | . | . | . | -5 | . | .
Cc1[nH]n(-c2ccccc2)c(=O)c1/C=N/NC(=O)c1ccccc1F | . | . | . | 5 | . | -19
CCc1nnc(NS(=O)(=O)c2ccc(N=CC3=C(O)CC(C)(C)CC3=O)cc2)s1 | -1 | 3 | 11 | -7 | 26* | 9
COc1ccc(NC(=O)CCl)cn1 | 25* | . | . | . | -18 | 83*
CN(C)c1ccc(NC(=O)c2sc(SCC(=O)Nc3nccs3)nc2N)cc1 | 4 | -6 | 0 | 0 | -16 | -16
N#Cc1c(N)sc(=S)c2c1CCN(Cc1ccccc1)C2 | . | . | . | . | . | 67*
Cc1ccc(Sc2cc(NCCCO)c([N+](=O)[O-])c3nonc23)cc1 | -3 | . | . | 26 | -15 | 52
NC(=O)[C@@H]1CCCNc2c(I)cc([N+](=O)[O-])cc2C(=O)N[C@@H](CO)C(=O)N[C@@H](Cc2ccc(O)cc2)C(=O)N1 | 6 | -6 | 1 | -6 | -11 | 0
CC(=O)Nc1ccc(NC(=O)CSc2nncn2C)cc1 | . | . | . | -4 | . | 0
C[C@H](CO)N1C[C@H](C)[C@@H](CN(C)C(=O)Nc2ccc3c(c2)OCO3)Oc2c(NC(=O)Nc3ccc4c(c3)OCO4)cccc2C1=O | . | . | . | 55* | . | .
Cn1cnc([N+](=O)[O-])c1S(=O)(=O)Oc1cccc2ccccc12 | . | . | . | 66* | . | .
Cc1ccc(C(=O)O)cc1NS(=O)(=O)c1ccc2ccccc2c1 | . | . | . | -7 | . | 2
O=C(CN1C(=O)c2ccccc2C1=O)N1CCOCC1 | 1 | -13 | 2 | -7 | -32 | 25

Bioassay records: PubChem BioAssay, several laboratories
